Assay results from the supplement of paper PMC8728848.
This is one part of a sample in which the strongest signals are shown more often than they occur.

Legend:
Assay in all cases: glycan array binding signal (z-score within array); higher = stronger binding
Settings in all cases: glycan notation: IUPAC condensed, linker removed
[1] = target: Fuc(a1-2)Gal(b1-3)GlcNAc(b1-2)Man(a1-3)[Fuc(a1-2)Gal(b1-3)GlcNAc(b1-2)Man(a1-6)]Man(b1-4)GlcNAc(b1-4)GlcNAc
Method in brief: (§1)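 Negative Z-scores can be read as non-binding. The Z-score is calculated within each array and then averaged across arrays of one protein sequence at different concentrations or buffers and across linkers. Arrays, 3228 in all, were curated from the Consortium for Functional Glycomics database and kept only where the protein sequence was available.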

[2] = target: Fuc(a1-2)Gal(b1-3)[Fuc(a1-4)]GlcNAc(b1-2)Man(a1-3)[Fuc(a1-2)Gal(b1-3)[Fuc(a1-4)]GlcNAc(b1-2)Man(a1-3)]Man(b1-4)GlcNAc(b1-4)GlcNAc
Method in brief: as §1

[3] = target: Fuc(a1-2)Gal(b1-4)GlcNAc(b1-3)Gal(b1-4)GlcNAc(b1-2)Man(a1-3)[Fuc(a1-2)Gal(b1-4)GlcNAc(b1-3)Gal(b1-4)GlcNAc(b1-2)Man(a1-6)]Man(b1-4)GlcNAc(b1-4)GlcNAc
Method in brief: as §1

[4] = target: Fuc(a1-2)Gal(b1-4)GlcNAc(b1-3)GalNAc
Method in brief: as §1

[5] = target: Fuc(a1-2)Gal6S(b1-3)GlcNAc6S
Method in brief: as §1

Fuc(a1-2)[Gal(a1-3)]Gal = target: Fuc(a1-2)[Gal(a1-3)]Gal
Method in brief: as §1

[6] = target: Fuc(a1-2)[Gal(a1-3)]Gal(b1-3)GlcNAc(b1-2)Man(a1-3)[Fuc(a1-2)[Gal(a1-3)]Gal(b1-3)GlcNAc(b1-2)Man(a1-6)]Man(b1-4)GlcNAc(b1-4)GlcNAc
Method in brief: as §1

[7] = target: Fuc(a1-3)[Gal(b1-4)]GlcNAc(b1-3)Gal(b1-4)[Fuc(a1-3)]GlcNAc
Method in brief: as §1

[8] = target: Fuc(a1-3)[GalNAc(b1-4)]GlcNAc6S
Method in brief: as §1

Gal(a1-4)Gal(b1-4)GlcNAc = target: Gal(a1-4)Gal(b1-4)GlcNAc
Method in brief: as §1

[9] = target: Gal(b1-3)GlcNAc(b1-2)[Gal(b1-3)GlcNAc(b1-6)]Man(a1-6)[Gal(b1-3)GlcNAc(b1-2)Man(a1-3)]Man(b1-4)GlcNAc(b1-4)GlcNAc
Method in brief: as §1

[10] = target: Gal(b1-3)GlcNAc(b1-3)Gal(b1-3)GlcNAc
Method in brief: as §1

[11] = target: Gal(b1-3)GlcNAc(b1-3)Gal(b1-4)Glc
Method in brief: as §1

[12] = target: Gal(b1-3)[GlcNAc(b1-6)]GalNAc
Method in brief: as §1

[13] = target: Gal(b1-4)GlcNAc(b1-2)Man(a1-3)[Gal(b1-4)GlcNAc(b1-2)Man(a1-6)]Man(b1-4)GlcNAc(b1-4)GlcNAc
Method in brief: as §1

[14] = target: Gal(b1-4)GlcNAc(b1-2)Man(a1-3)[Gal(b1-4)GlcNAc(b1-2)Man(a1-6)][GlcNAc(b1-4)]Man(b1-4)GlcNAc(b1-4)[Fuc(a1-6)]GlcNAc
Method in brief: as §1

[15] = target: Gal(b1-4)GlcNAc(b1-3)Gal(b1-3)GalNAc
Method in brief: as §1

[16] = target: Gal(b1-4)GlcNAc(b1-3)Gal(b1-4)GlcNAc(b1-3)Gal(b1-4)GlcNAc(b1-3)Gal(b1-4)GlcNAc(b1-2)Man(a1-3)[Gal(b1-4)GlcNAc(b1-3)Gal(b1-4)GlcNAc(b1-3)Gal(b1-4)GlcNAc(b1-3)Gal(b1-4)GlcNAc(b1-2)Man(a1-6)]Man(b1-4)GlcNAc(b1-4)GlcNAc
Method in brief: as §1

[17] = target: Gal(b1-4)GlcNAc(b1-3)Gal(b1-4)GlcNAc(b1-3)Gal(b1-4)GlcNAc(b1-3)Gal(b1-4)GlcNAc(b1-2)Man(a1-3)[Gal(b1-4)GlcNAc(b1-3)Gal(b1-4)GlcNAc(b1-3)Gal(b1-4)GlcNAc(b1-3)Gal(b1-4)GlcNAc(b1-2)Man(a1-6)]Man(b1-4)GlcNAc(b1-4)[Fuc(a1-6)]GlcNAc
Method in brief: as §1

[18] = target: Gal(b1-4)GlcNAc(b1-3)Gal(b1-4)GlcNAc(b1-3)Gal(b1-4)GlcNAc(b1-3)Gal(b1-4)GlcNAc(b1-3)Gal(b1-4)GlcNAc(b1-2)Man(a1-3)[Gal(b1-4)GlcNAc(b1-3)Gal(b1-4)GlcNAc(b1-3)Gal(b1-4)GlcNAc(b1-3)Gal(b1-4)GlcNAc(b1-3)Gal(b1-4)GlcNAc(b1-2)Man(a1-6)]Man(b1-4)GlcNAc(b1-4)[Fuc(a1-6)]GlcNAc
Method in brief: as §1

[19] = target: Gal(b1-4)GlcNAc(b1-3)[Fuc(a1-3)GlcNAc(b1-6)]Gal(b1-4)Glc
Method in brief: as §1

[20] = target: Gal(b1-4)GlcNAc(b1-3)[Gal(b1-4)GlcNAc(b1-6)]Gal(b1-4)GlcNAc
Method in brief: as §1

Gal(b1-4)GlcNAc6P = target: Gal(b1-4)GlcNAc6P
Method in brief: as §1

Gal3S(b1-4)Glc6S = target: Gal3S(b1-4)Glc6S
Method in brief: as §1

[21] = target: Gal3S(b1-4)[Fuc(a1-3)]GlcNAc6S
Method in brief: as §1

GalNAc(b1-3)GlcNAc = target: GalNAc(b1-3)GlcNAc
Method in brief: as §1

[22] = target: GalNAc3S(b1-4)[Fuc(a1-3)]GlcNAc
Method in brief: as §1

[23] = target: GlcA3S(b1-3)Gal(b1-4)GlcNAc(b1-3)Gal(b1-4)Glc
Method in brief: as §1

[24] = target: GlcNAc(b1-3)Gal(b1-4)GlcNAc(b1-2)[GlcNAc(b1-3)Gal(b1-4)GlcNAc(b1-6)]Man(a1-6)[GlcNAc(b1-3)Gal(b1-4)GlcNAc(b1-2)Man(a1-3)]Man(b1-4)GlcNAc(b1-4)GlcNAc
Method in brief: as §1

[25] = target: GlcNAc(b1-3)Gal(b1-4)GlcNAc(b1-6)[Gal(b1-3)]GalNAc
Method in brief: as §1

Man(a1-3)[Man(a1-6)]Man = target: Man(a1-3)[Man(a1-6)]Man
Method in brief: as §1

[26] = target: Neu5Ac(a2-3)Gal(b1-3)GlcNAc(b1-6)GalNAc
Method in brief: as §1

[27] = target: Neu5Ac(a2-3)Gal(b1-4)GlcNAc(b1-6)GalNAc
Method in brief: as §1

[28] = target: Neu5Ac(a2-6)Gal(b1-4)GlcNAc(b1-2)Man(a1-3)[Man(a1-6)]Man(b1-4)GlcNAc(b1-4)GlcNAc
Method in brief: as §1

[29] = target: Neu5Ac(a2-6)Gal(b1-4)GlcNAc(b1-2)Man(a1-3)[Neu5Ac(a2-6)Gal(b1-4)GlcNAc(b1-2)Man(a1-6)]Man(b1-4)GlcNAc(b1-4)GlcNAc
Method in brief: as §1

[30] = target: Neu5Ac(a2-6)Gal(b1-4)GlcNAc(b1-3)Gal(b1-3)GlcNAc
Method in brief: as §1

[31] = target: Neu5Ac(a2-6)Gal(b1-4)GlcNAc(b1-3)Gal(b1-4)GlcNAc
Method in brief: as §1

Neu5Ac(a2-6)GalNAc = target: Neu5Ac(a2-6)GalNAc
Method in brief: as §1

Neu5Gc(a2-6)GalNAc = target: Neu5Gc(a2-6)GalNAc
Method in brief: as §1

B1: Clec18C (Homo sapiens) (protein)
chain: MLHPETSPGRGHLLAVLLALLGTAWAEVWPPQLQEQAPMAGALNRKESFLLLSLHNRLRSWVQPPAADMRRLDWSDSLAQLAQARAALCGTPTPSLASGLWRTLQVGWNMQLLPAGLVSFVEVVSLWFAEGQRYSHAAGECARNATCTHYTQLVWATSSQLGCGRHLCSAGQAAIEAFVCAYSPRGNWEVNGKTIVPYKKGAWCSLCTASVSGCFKAWDHAGGLCEVPRNPCRMSCQNHGRLNISTCHCHCPPGYTGRYCQVRCSLQCVHGRLREEECSCVCDIGYGGAQCATKVHFPFHTCDLRIDGDCFMVSSEADTYYRARMKCQRKGGVLAQIKSQKVQDILAFYLGRLETTNEVIDSDFETRNFWIGLTYKTAKDSFRWATGEHQAFTSFAFGQPDNHGFGNCVELQASAAFNWNNQRCKTRNRYICQFAQEHISRWGPGS
With B1 the “glycan array binding signal (z-score)” value [1] was 3.46, the “glycan array binding signal (z-score)” value [2] was 0.055 and the “glycan array binding signal (z-score)” value [3] was 0.124. For the same binder, the “glycan array binding signal (z-score)” value [4] was 3.79, the “glycan array binding signal (z-score)” value [5] was -0.032 and the “glycan array binding signal (z-score)” value (Fuc(a1-2)[Gal(a1-3)]Gal) was -0.382. The “glycan array binding signal (z-score)” value [6] was -0.479, the “glycan array binding signal (z-score)” value [7] was -0.261 and the “glycan array binding signal (z-score)” value [8] was 0.313. The “glycan array binding signal (z-score)” value (Gal(a1-4)Gal(b1-4)GlcNAc) was 1.24, the “glycan array binding signal (z-score)” value [9] was -0.547 and the “glycan array binding signal (z-score)” value [10] was -0.443. For the same binder, the “glycan array binding signal (z-score)” value [11] was -0.457, the “glycan array binding signal (z-score)” value [12] was 4.42 and the “glycan array binding signal (z-score)” value [13] was 5.03. The “glycan array binding signal (z-score)” value [14] was 1.07, the “glycan array binding signal (z-score)” value [15] was 5.75 and the “glycan array binding signal (z-score)” value [16] was 1.91. For the same binder, the “glycan array binding signal (z-score)” value [17] was -0.276, the “glycan array binding signal (z-score)” value [18] was 3.34 and the “glycan array binding signal (z-score)” value [19] was -0.356. For the same binder, the “glycan array binding signal (z-score)” value [20] was 7.63, the “glycan array binding signal (z-score)” value (Gal(b1-4)GlcNAc6P) was 5.02 and the “glycan array binding signal (z-score)” value (Gal3S(b1-4)Glc6S) was -0.387. For the same binder, the “glycan array binding signal (z-score)” value [21] was -0.116, the “glycan array binding signal (z-score)” value (GalNAc(b1-3)GlcNAc) was 3.98 and the “glycan array binding signal (z-score)” value [22] was -0.342. For the same binder, the “glycan array binding signal (z-score)” value [23] was -0.395, the “glycan array binding signal (z-score)” value [24] was -0.368 and the “glycan array binding signal (z-score)” value [25] was -0.398. The “glycan array binding signal (z-score)” value (Man(a1-3)[Man(a1-6)]Man) was -0.507, the “glycan array binding signal (z-score)” value [26] was -0.247 and the “glycan array binding signal (z-score)” value [27] was 3.92. The “glycan array binding signal (z-score)” value [28] was -0.24, the “glycan array binding signal (z-score)” value [29] was 0.183 and the “glycan array binding signal (z-score)” value [30] was 0.131. For the same binder, the “glycan array binding signal (z-score)” value [31] was 3.16, the “glycan array binding signal (z-score)” value (Neu5Ac(a2-6)GalNAc) was 5.42 and the “glycan array binding signal (z-score)” value (Neu5Gc(a2-6)GalNAc) was -0.265.
